Results filed as inconclusive are left out. Where a call stands in place of a potency, no number is given. A number with no mark means an inactive call. Active and inactive are the calls of the source. Calls follow the shape of the dose curve; as a rule, active = well fitted curve in the direction sought with a large enough effect; inconclusive = small, poorly fitted or top-dose-only effect, or another doubt; inactive = no such curve, though single readings can be large; an effect the other way counts as inactive or inconclusive. Numbered stars: 1 amine (or outer) side, 2 acyl side, 3 side chain; on linkers, the order of the positions; unused ones are H or OH. Bridge positions count the residues as written; N and C are the ends. Square brackets hold non-standard residues; d marks the D form. Peptide text beside a SMILES is read from it. * marks the point of attachment. pTerphenylCO(4''-OnC5H11) = CCCCCOc1ccc(-c2ccc(-c3ccc(C(=O)*)cc3)cc2)cc1; Orn(4R-OH,5R-OH) = O=C([C@H](C[C@@H](O)[C@@H](O)N[*:3])N[*:1])[*:2]; hTyr(3S-OH,4S-OH) = N[C@H](C(=O)O)[C@H](O)[C@@H](O)c1ccc(O)cc1; Pro(3S-OH,4S-Me) = C[C@H]1CN[C@H](C(=O)O)[C@H]1O; Hyp = O=C(O)[C@@H]1C[C@@H](O)CN1
biological target: Cellular tumor antigen p53 (Homo sapiens) (UniProt P04637); experiment: Primary qHTS for small molecule compounds that upregulate eGFP-tagged delta133p53alpha (in N-terminal) cells. (AID 2060322); details: NCI-H358 eGFP-delta133p53alpha fluorescence, 24 h; activation: stronger effect = higher value; also: nearly all actives have a fitted effect of over 75% in size
In short: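 NCI-H358 cells pre-induced 24 h with 10 ng/ml doxycycline to express N-terminal eGFP-delta133p53alpha, then dosed 24 h at 37C without doxycycline; fixed, Hoechst-stained, GFP intensity by laser scanning cytometry, normalized to DMSO (0%) and 57.5 uM 5-azacytidine (100%).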

Chain of Cellular tumor antigen p53 (Homo sapiens) (P04637 whole entry, looked up): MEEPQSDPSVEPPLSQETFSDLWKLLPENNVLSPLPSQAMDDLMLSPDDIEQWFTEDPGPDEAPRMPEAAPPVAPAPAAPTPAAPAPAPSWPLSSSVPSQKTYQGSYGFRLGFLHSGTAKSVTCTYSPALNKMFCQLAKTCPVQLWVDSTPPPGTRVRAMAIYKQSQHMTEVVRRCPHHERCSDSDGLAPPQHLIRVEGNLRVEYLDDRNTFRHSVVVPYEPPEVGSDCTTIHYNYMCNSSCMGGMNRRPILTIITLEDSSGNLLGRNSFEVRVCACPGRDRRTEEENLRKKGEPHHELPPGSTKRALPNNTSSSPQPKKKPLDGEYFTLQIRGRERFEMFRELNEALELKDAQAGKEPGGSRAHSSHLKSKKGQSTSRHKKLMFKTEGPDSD

Compound	activation
Cc1cc(CN)cc(C)c1NC(=O)c1ccc(-c2cc(Cl)ccc2Cl)o1	6.68%
CNC(=O)c1ccc2cc([C@@]3(O)CCn4cncc43)ccc2c1	-9.55%
CNCCCC1(c2ccccc2)OC(C)(C)c2ccccc21 (stereo not drawn)	-11.9%
O=C(Nc1ccc(S(=O)(=O)Nc2ccccc2Cl)c(Cl)c1)c1ccccn1	15.8%
Cc1cc(-c2nncc3c(C(C)(C)C)c(OCc4ncnn4C)nn23)no1	6.68%
Cc1oc(S(=O)(=O)N2CCCCC2)cc1NC(=O)Nc1ccccc1	0.955%
O=C(Nc1ccccc1Br)NC1CCN(c2ccc(C(F)(F)F)cn2)C1 (stereo not drawn)	0.477%
CNC(=O)[C@@H](c1ccccc1)N1CCc2cc(OC)c(OC)cc2[C@@H]1CCc1ccc(C(F)(F)F)cc1	-3.34%
COc1cc(Nc2nc3c(s2)CCCC3c2ccccc2)ccc1-n1cnc(C)c1 (stereo not drawn)	-18.6%
CNc1cc2[nH]c(=O)n(-c3ccc(NC(=O)NS(=O)(=O)c4ccc(Cl)s4)cc3)c(=O)c2cc1F	8.11%
Cc1oc2ccccc2c1CNC(=O)NCc1cccs1	-8.59%
CCCCS(=O)(=O)NC(Cc1ccc(OCCCCC2CCNCC2)cc1)C(=O)O (stereo not drawn)	12.9%
Cc1cccc(C)c1OCc1cc(C(=O)N2CCC(c3ccncc3)CC2)no1	0.955%

biological target: Aldehyde dehydrogenase, mitochondrial (Homo sapiens) (UniProt P05091); experiment: qHTS for Inhibitors of the Aldehyde Dehydrogenase Family (ALDH2) Primary screen (AID 2061308); details: ALDH2 enzyme inhibition qHTS, 1536-well; series mostly up to 56 µM; also: nearly all actives have a fitted effect of over 55% in size

Compound	Potency
CC[C@H]1OC(=O)[C@H](C)[C@@H](O[C@H]2C[C@@](C)(OC)[C@@H](O)[C@H](C)O2)[C@H](C)[C@@H](O[C@@H]2O[C@H](C)C[C@H](N(C)C)[C@H]2O)[C@@](C)(O)C[C@@H](C)[C@@H]2N[C@@H](COCCOC)OC([C@H]2C)[C@]1(C)O	inactive
CNc1ccc([N+](=O)[O-])cc1-n1cnc(-c2ccc(C(F)(F)F)cc2)c1	inactive
C[C@@H](O)[C@H](NC(=O)c1ccc(C#Cc2ccc(CN3CCOCC3)cc2)cc1)C(=O)NO	inactive
CN(C)c1ccnc2sc3c(=O)n(N4CCCCCC4)cnc3c12	inactive
O=S(=O)(NC1CCC(c2cc(F)ccc2F)(S(=O)(=O)c2ccc(Cl)cc2)CC1)C(F)(F)F (stereo not drawn)	inactive
C[C@@H]1C(=O)O[C@H]2[C@@H](O)C34[C@H]5C[C@@H](C(C)(C)C)C36[C@@H](OC(=O)[C@@H]6O)O[C@@]4(C(=O)O5)[C@@]12O (stereo partly drawn)	inactive
CN(C)c1nc(Cc2ccc(NC(=O)c3ccc4ccccc4c3)cc2)nc(Cl)c1CC(=O)O	inactive
CC(=O)SCC(=O)c1ccc(NS(=O)(=O)c2ccc(OCCCN(C)C)cc2)nc1	inactive
C=CC(C)(O)CC[C@@H]1[C@@]2(C)CCCC(C)(C)C2CC[C@@]1(C)O (stereo partly drawn)	inactive
O=[N+]([O-])c1cc(Cl)ccc1S(=O)(=O)N1CCN(Cc2ccccc2)CC1	inactive
CCN1CCN(Cc2ccc(NC(=O)c3ccc(C)c(Oc4ncnc5[nH]c(C)cc45)c3)cc2C(F)(F)F)CC1	inactive
CC(C)(C)C1CCN(C(=O)n2ncc(C(O)(c3ccccc3)c3ccccc3)n2)CC1	inactive
CCC(C)c1ccc(NC(=O)Cn2cnc3c2c(=O)n(C)c(=O)n3C)cc1 (stereo not drawn)	inactive
Cc1nc(C#Cc2ccnc(Cl)c2)c(C)n1-c1ccc(F)cc1	inactive
Cc1ccc(-c2c(-c3nn(C)c4ncnc(N5CCC(N6CCCCC6)C5)c34)cnn2C)cc1 (stereo not drawn)	inactive
CCCCCOc1ccc(-c2ccc(-c3ccc(C(=O)N[C@H]4C[C@@H](O)[C@@H](O)NC(=O)[C@@H]5[C@@H](O)[C@@H](C)CN5C(=O)[C@H]([C@@H](C)O)NC(=O)[C@H]([C@H](O)[C@@H](O)c5ccc(O)cc5)NC(=O)[C@@H]5C[C@@H](O)CN5C(=O)[C@H]([C@@H](C)O)NC4=O)cc3)cc2)cc1 ({pTerphenylCO(4''-OnC5H11)}-[Orn(4R-OH,5R-OH)]T[Hyp][hTyr(3S-OH,4S-OH)]T[Pro(3S-OH,4S-Me)]; lactam 1-C)	inactive
CCOC(=O)c1ccc(N(C)c2csc(-c3ccccc3)n2)cc1	inactive
O=C(Nc1ccc(N2CCC(C(=O)N3CCOCC3)CC2)cc1)c1cnc(Oc2ccccc2)nc1	inactive
CNc1cc(OC)c(C(=O)N[C@@H]2CCN(Cc3ccccc3)[C@@H]2C)cc1Cl	inactive
COc1cc(Br)c(S(=O)(=O)Nc2ccc(C(F)(F)F)c(O[C@@H]3CCN(C)C3)c2)cc1OC	inactive

— PubChem BioAssay (NCATS)
